Screens (PubChem BioAssay)
ATXN viability – Viability Counterscreen for Primary qHTS for Inhibitors of ATXN expression; Potency, µM (series often up to 56.7 µM), usual class: cytotoxic; S2 cells (HEK-293 line with an ATXN2-luciferase reporter) viability, CellTiter-Fluor protease fluorescence, 24 h; AID 651635, 2014; actives 0.49% (n = 400,000); also: nearly all actives have a fitted effect of over 40% in size
HT1080-NT tox – qHTS for induction of synthetic lethality in tumor cells producing 2HG: qHTS for the HT-1080-NT fibrosarcoma cell line | AID 686970, 2013 | HT-1080-NT fibrosarcoma viability, CellTiter-Glo ATP luminescence, 48 h | Potency, µM (top dose mostly 46.1 µM), for inactives: top-dose activity, negative = less viability, hits mostly cytotoxic | actives 1.6% (n = 360,000);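 also: NT is the 2HG producing partner of a matched IDH1 knockdown line; 0% = DMSO-treated cells and -100% = media-only wells without cells; nearly all actives have a fitted effect of over 55% in size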
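A 48-hour cytotoxicity screen used HT-1080-NT cells plated 2 hours before compound delivery. ATP-based CellTiter-Glo luminescence measured viability, normalized to DMSO and no-cell controls.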
KB-3-1 tox – qHTS assay for MDR1-selective chemotherapeutics: Primary screen using the parental adenocarcinoma cell KB-3-1; Potency, µM (doses to about 46.1 µM), hits mostly cytotoxic; AID 1347075, 2019; actives 1.4% (n = 400,000); KB-3-1 viability, CellTiter-Glo ATP luminescence, 72 h; also: % is scaled to controls: 0 for no effect and ±100 for the full control effect; nearly all actives have a fitted effect of over 60% in size
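Parental KB-3-1 viability, qHTS format: 72 h compound exposure, 37 °C; CellTiter-Glo; media-only wells and DMSO plates as controls; concentration-effect fits on corrected data.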
KB-V1 cytotox – qHTS assay for MDR1-selective chemotherapeutics: Primary screen using the drug-selected MDR subline cells KB-V1. KB-V1 MDR cells viability, CellTiter-Glo, 72 h. Potency, µM (series often up to 46.1 µM), usual class: cytotoxic. actives 3.4% (n = 400,000); also: % is scaled to controls: 0 for no effect and ±100 for the full control effect; nearly all actives have a fitted effect of over 60% in size
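Cells of the MDR subline KB-V1 are plated, dosed with compound at multiple concentrations, and incubated 72 h at 37 degrees C; CellTiter-Glo is then added and luminescence read after 10 min.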
ATXN2 expr inh – Primary qHTS for Inhibitors of ATXN expression | HEK-293 ATXN2-luciferase reporter, luminescence, 24 h | Potency, µM (highest dose often 57 µM), inactives show at the highest dose activity change, negative = inhibition, usual class: inhibitors | actives 0.72% (n = 360,000) | AID 1745845, 2022; also: % is scaled to controls: 0 for no effect and ±100 for the full control effect; nearly all actives have a fitted effect of over 55% in size
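qHTS (up to 57 uM final) was run with 24 h compound exposure of reporter cells at 37 °C. Each well was multiplexed: SteadyGlo luminescence measured ATXN2-luciferase expression after a fluorogenic Gly-Phe-AFC viability readout (25 uM final).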
HT1080 IDH1KD tx – qHTS for induction of synthetic lethality in tumor cells producing 2HG: qHTS for the HT-1080-IDH1KD cell line; HT-1080 IDH1 knockdown viability, ATP luminescence, 48 h; actives 2% (n = 360,000); AID 686971, 2013; Potency, µM (series often up to 46.1 µM), inactives show top-dose activity, negative = toxicity, most hits filed as cytotoxic;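 also: 0% = DMSO wells and -100% = cell-free medium wells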
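Knockdown cells (IDH1KD HT-1080) received compounds 2 h after plating at 750 cells/well and were kept 48 h at 37 °C in 5% FBS RPMI. A CellTiter-Glo luminescence read gave % activity for curve fitting.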
The depositor's hits bear a star; i = inactive; ? = inconclusive; . = not tested or not shown; [ ] = dose if it differs, or a comment. Only some compounds are listed: those with a hit (about 6.2% of all), similar ones and a draw of the others. Calls follow the shape of the dose curve; as a rule, active = well fitted curve in the direction sought with a large enough effect; inconclusive = small, poorly fitted or top-dose-only effect, or another doubt; inactive = no such curve, though single readings can be large; an effect the other way counts as inactive or inconclusive. Potency is read from the fitted curve at half-maximal effect.

SMILES | ATXN viability | HT1080-NT tox | KB-3-1 tox | KB-V1 cytotox | ATXN2 expr inh | HT1080 IDH1KD tx
Cc1cccc(Sc2c([N+](=O)[O-])ncn2C)c1 | i | 2% | i | i | -1% | 6%
COc1ccc(-c2nnc(C3CCN(C(=O)c4ccccc4F)CC3)o2)cc1 | 3.2µM* | . | i | i | 3.2µM* | .
CC1CCCN(CC(=O)Nc2ccc(S(=O)(=O)N3CCCCC3)cc2)C1 (centres undefined) | i | 8% | i | i | -1% | 8%
O/N=C(/C[n+]1csc2ccccc21)c1ccccc1 | . | . | ? | i | . | .
COc1cccc(C(=O)Nc2ccccc2C(=O)OCc2cc(=O)n3nc(C4CC4)sc3n2)c1 | i | . | i | i | 9% | .
OC(c1ccc(Cl)cc1)c1ncc(-c2ccc(Oc3ccccc3)cc2)[nH]1 (centres undefined) | ? | 23µM* | ? | i | ? | 23µM*
Cc1ccccc1C1(CC(=O)N2CCCCC2C)CC(=O)N(Cc2cccnc2)C1=O (centres undefined) | i | . | . | . | . | .
CCN(CC)CCCNC(=O)c1oc2ccc(S(=O)(=O)N3CC(C)CC(C)C3)cc2c1C (centres undefined) | i | ? | i | ? | -15% | 26µM*
O=C(Nc1ccccc1-c1cn2c(CN3CCNCC3)csc2n1)c1cnc2ccccc2n1 | . | . | i | ? | ? | .
CC(C)(C)S(=O)N1Cc2cc(C(=O)NCc3ccc(Oc4ccccc4)cc3)nc(-c3cccc(-c4cc5ccccc5o4)c3)c2[C@@H]1CCO (some centres undefined) | . | 23µM* | ? | ? | ? | ?
Cc1cccc(OCCn2c(-c3ccc(Cl)cc3)nc3ccccc3c2=O)c1 | i | . | i | ? | -2% | .
Cc1ccccc1/C=C/c1nc2ccccc2c(=O)n1Cc1ccccc1 | i | 4% | i | i | -25% | 16%
COc1ccc(O)c(/C=c2/sc3nc4cc(C)c(C)cc4n3c2=O)c1 | i | ? | ? | 18µM* | -18% | ?
CC1(c2nnc(-c3ccccc3)o2)CC(c2ccc([N+](=O)[O-])cc2)=NO1 (centres undefined) | ? | -4% | 10µM* | 21µM* | -34% | -19%
O=c1c2cnn(-c3ccccc3)c2ncn1Cc1ccccc1 | i | -8% | i | 21µM* | -8% | -17%
N#CC1=C(N)Oc2c(O)cc3ccccc3c2C1c1ccsc1 (centres undefined) | i | 21µM* | ? | ? | ? | 15µM*
CC(C)Nc1nc2nonc2nc1Nc1ccccc1 | i | -19% | 18µM* | ? | -36% | ?
CCCN(Cc1nnc(-c2ccccc2Cl)o1)C(=O)COc1ccc(Cl)cc1 | ? | 5% | i | 4.1µM* | 3% | 2%
CCOc1ccccc1CNc1ccc(O)cc1 | ? | 23µM* | ? | i | 3%[11.3 µM] | ?
CCCOC(=O)c1ccc(Oc2cn[nH]c2-c2ccc(OC)cc2O)cc1 | ? | 21µM* | ? | ? | ? | 18µM*
CC#CCC(C)[C@H](O)/C=C/[C@@H]1[C@H]2c3cccc(CCCC(=O)O)c3O[C@H]2C[C@H]1O (some centres undefined) | i | . | . | . | . | .
COc1ccc(C(=O)N/N=C/c2ccc(N(C)c3ccccc3)cc2)cc1 | i | -23% | i | i | 27µM* | -13%
COc1ccc(NC(=O)c2cc3c(=O)n(Cc4cccs4)ccc3nc2C)cc1 | ? | . | i | i | ? | .
O=C(c1ccc(N2CCC(NCCCn3ncc4ccccc43)CC2)cc1)N1CCOCC1 | i | . | . | . | . | .
COc1ccc(NC(=O)Cn2cc(C(=O)c3ccc(C)c(C)c3)c(=O)c3cc(OC)ccc32)cc1 | i | . | i | i | 2% | .
CCOc1cc(CN2CCCCCC2)ccc1OC | i | 1% | i | i | -18% | -2%
COc1ccccc1CN(Cc1nc2ccccc2c(=O)[nH]1)C(=O)Nc1cccc(C)c1 | i | 7.1µM* | i | ? | 37% | 3.5µM*
